Test results taken from PubChem BioAssay (Tox21).
Inconclusive results are not listed. Activity calls are given as the source filed them. Unless noted, the call rests on the fitted dose curve; in most records, active means well fitted curve in the direction sought with a large enough effect in the repeat runs; inconclusive means weak or mixed curves; inactive means no such curve, though single readings can be large; an effect the other way counts as inactive or inconclusive.

How the values were obtained:
[1] = qHTS assay for small molecule agonists of the p53 signaling pathway (AID 651631; calls by dose curve; further: nearly all actives have a fitted effect of over 15% in size)
How it was run: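 HCT-116 p53RE-bla reporter line, 16 h compound treatment at 37 °C, then fluorescence after 2 h with B/G FRET substrate.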

[2] = qHTS assay for small molecules that induce genotoxicity in human embryonic kidney cells expressing luciferase-tagged ATAD5 (AID 651632); further: nearly all actives have a fitted effect of over 15% in size
How it was run: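 HEK293T cells carrying a luciferase reporter tagged to ATAD5 were exposed to compound or DMSO vehicle for 16 hr at 37C, 5% CO2. Amplite was added, and after 30 min at room temperature luciferase activity was read as a marker of ATAD5 induction.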

[3] = qHTS assay for small molecule agonists of the p53 signaling pathway - cell viability (AID 651633; calls by dose curve;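 further: p53RE-bla HCT reporter cells with a stable beta-lactamase p53 reporter; series mostly up to about 83 µM; nearly all actives have a fitted effect of over 30% in size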)
How it was run: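 Viability counter-read: CellTiter-Glo luminescence (30 min, room temperature) in the same p53RE-bla plates. These plates had been exposed to compounds for 16 h at 37 C.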

[4] = qHTS assay for small molecules that induce genotoxicity in human embryonic kidney cells expressing luciferase-tagged ATAD5 - cell viability (AID 651634; calls by dose curve; further: nearly all actives have a fitted effect of over 25% in size)
How it was run: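 HEK293T cells expressing luciferase-tagged ATAD5 were exposed to compound or DMSO for 15.5 hr at 37C, 5% CO2. Viability was then read as live-cell protease activity by CellTiter-Fluor fluorescence after 30 min at 37C.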

[5] = qHTS assay for small molecule disruptors of the mitochondrial membrane potential - cell viability (AID 720634; calls by dose curve;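 further: human HepG2 liver cancer cells; series mostly up to about 83 µM; nearly all actives have a fitted effect of over 20% in size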)
How it was run: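 HepG2 cells seeded overnight at 37 C, then exposed to compound or DMSO for 1 hr at 37 C, 5% CO2. m-MPI dye added, then CellTiter-Glo for 30 min at room temperature; viability read as ATP luminescence.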

[6] = qHTS assay for small molecule disruptors of the mitochondrial membrane potential (AID 720635)
How it was run: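 Mitochondrial membrane potential tracked with Mito-MPS dye, red aggregates (ex 540/em 590 nm) against green monomers (ex 490/em 535 nm). Compound treatment 1 hr at 37C, dye 30 min in HepG2.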

[7] = qHTS assay to test for compound auto fluorescence at 590 nm (red) in HepG2 cells (AID 720674)
How it was run: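 We screened compounds on adherent HepG2 cells, incubating them for an hour at 37 C in 5% CO2 before reading emission at 590 nm under 540 nm excitation; values reflect equivalence to Rose Bengal sodium fluorescence.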

[8] = qHTS assay to test for compound auto fluorescence at 535 nm (green) in HepG2 cells (AID 720675)
[9] = qHTS assay to test for compound auto fluorescence at 460 nm (blue) in HEK293 cells (AID 720678)
How it was run: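 Intrinsic compound fluorescence is recorded in live HEK293 cultures after overnight incubation at 37C, 5% CO2, using excitation 405 nm and emission 460 nm. Values are referenced to triamterene.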

[10] = qHTS assay to test for compound auto fluorescence at 590 nm (red) in HEK293 cells (AID 720679)
How it was run: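 Red autofluorescence, HEK293 cells: 2,000 cells/well; attach 4-5 hr 37C; add 23 nL cpd or DMSO; incubate o/n 37C 5% CO2; read Ex540/Em590; Rose Bengal sodium reference.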

[11] = qHTS assay to test for compound auto fluorescence at 535 nm (green) in HEK293 cells (AID 720680)
[12] = qHTS assay to test for compound auto fluorescence at 460 nm (blue) in HEK293 cell free culture (AID 720681)
How it was run: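 Blue fluorescence (Ex 405/Em 460 nm, triamterene-equivalent) was read immediately after pin transfer of compound or DMSO into medium (DMEM, 10% FBS) without cells.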

[13] = qHTS assay to test for compound auto fluorescence at 590 nm (red) in HEK293 cell free culture (AID 720683)
How it was run: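 Red-channel autofluorescence of compounds in culture medium (DMEM, 10% FBS), no cells, measured at 540/590 nm. Rose Bengal sodium is the reference fluorophore for equivalence.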

[14] = qHTS assay to test for compound auto fluorescence at 590 nm (red) in HepG2 cell free culture (AID 720684)
How it was run: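 Plate contents were MEM with 10% FBS plus test compound or DMSO, no cells. Fluorescence was recorded with 540 nm excitation and 590 nm emission.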

[15] = qHTS assay to test for compound auto fluorescence at 460 nm (blue) in HepG2 cell free culture (AID 720685)
How it was run: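 Compound (23 nL) or DMSO pinned into cell-free MEM with 10% FBS; blue fluorescence read at 405/460 nm excitation/emission, expressed as auto-fluorescence equivalency to triamterene.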

[16] = qHTS assay to test for compound auto fluorescence at 535 nm (green) in HepG2 cell free culture (AID 720686)
[17] = qHTS assay to test for compound auto fluorescence at 460 nm (blue) in HepG2 cells (AID 720687)
How it was run: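 Blue-channel autofluorescence (Ex/Em 405/460 nm, triamterene-equivalent) was measured after 1 hr compound exposure at 37 C, 5% CO2. Cells were HepG2, plated overnight at 37 C in MEM plus 10% FBS.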

[18] = molecular target: Glucocorticoid receptor (Homo sapiens) (UniProt P04150); assay: qHTS assay to identify small molecule agonists of the glucocorticoid receptor (GR) signaling pathway (AID 720691; active means well fitted activation curve with a large enough effect in the signal ratio in the repeat runs, not every such curve was filed as active; the % refers to the signal ratio)
How it was run: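 GR-bla HeLa cells (beta-lactamase reporter under glucocorticoid response element) were plated 4 h at 37 C/5% CO2, given compounds in DMSO, and incubated 18 h at 37 C. LiveBLAzer B/G FRET substrate was added for 2 h at room temperature, then fluorescence intensity read.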

[19] = qHTS assay to test for compound auto fluorescence at 535 nm (green) in HEK293 cell free culture (AID 720682)
How it was run: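 Steps: dispense DMEM/10% FBS into empty wells; pin in compound or DMSO; measure fluorescence at 485/535 nm. Values are fluorescein equivalents.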

[20] = molecular target: Glucocorticoid receptor (Homo sapiens) (UniProt P04150); assay: qHTS assay to identify small molecule antagonists of the glucocorticoid receptor (GR) signaling pathway (AID 720692; active means well fitted inhibition curve with a large enough effect in the signal ratio in the repeat runs, not every such curve was filed as active; the % refers to the signal ratio)
How it was run: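 GR-bla HeLa cells (beta-lactamase reporter under glucocorticoid response element) were pre-plated 4 h at 37 C, treated with compounds plus 5 nM dexamethasone (final) for 18 h, then read by LiveBLAzer B/G FRET fluorescence after 2 h.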

Measured: Potency

Chain of Glucocorticoid receptor (Homo sapiens) (P04150 whole entry, looked up): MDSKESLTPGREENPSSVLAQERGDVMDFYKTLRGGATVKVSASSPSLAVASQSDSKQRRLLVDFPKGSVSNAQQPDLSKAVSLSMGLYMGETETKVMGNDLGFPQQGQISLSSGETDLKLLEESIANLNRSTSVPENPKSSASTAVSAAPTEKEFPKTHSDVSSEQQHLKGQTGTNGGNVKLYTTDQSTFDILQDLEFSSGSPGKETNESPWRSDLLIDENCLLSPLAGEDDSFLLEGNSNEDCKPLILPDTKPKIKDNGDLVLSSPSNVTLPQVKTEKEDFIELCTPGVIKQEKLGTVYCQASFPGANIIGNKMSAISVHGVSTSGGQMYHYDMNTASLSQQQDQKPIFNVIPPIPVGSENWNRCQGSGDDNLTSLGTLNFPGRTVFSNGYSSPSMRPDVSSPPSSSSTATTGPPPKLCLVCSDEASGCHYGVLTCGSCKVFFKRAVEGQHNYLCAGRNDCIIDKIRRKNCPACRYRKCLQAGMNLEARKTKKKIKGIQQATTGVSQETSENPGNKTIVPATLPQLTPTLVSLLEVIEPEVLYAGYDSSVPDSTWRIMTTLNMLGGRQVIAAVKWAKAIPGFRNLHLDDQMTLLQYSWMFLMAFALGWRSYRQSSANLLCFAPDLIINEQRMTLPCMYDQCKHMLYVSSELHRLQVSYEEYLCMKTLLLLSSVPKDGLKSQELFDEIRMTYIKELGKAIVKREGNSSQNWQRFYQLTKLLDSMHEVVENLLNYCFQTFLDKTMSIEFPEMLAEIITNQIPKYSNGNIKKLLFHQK

CC(=O)CCc1ccc2c(c1)OCO2
inactive: [1] | [2] | [3] | [4] | [5] | [6] | [7] | [8] | [9] | [10] | [11] | [12] | [13] | [14] | [15] | [16] | [17] | [18]

CC(C=O)Cc1ccc2c(c1)OCO2 (stereo unspecified)
inactive: [1] | [2] | [3] | [4] | [5] | [7] | [8] | [9] | [10] | [11] | [12] | [19] | [13] | [14] | [15] | [16] | [17] | [18]

CCS(=O)(=O)C(C)(C)S(=O)(=O)CC
inactive: [1] | [2] | [3] | [4] | [5] | [6] | [8] | [9] | [10] | [12] | [13] | [14] | [16] | [17] | [18] | [20]

OC(Cn1cncn1)(c1ccc(F)cc1)c1ccccc1F (stereo unspecified)
inactive: [1] | [2] | [3] | [4] | [5] | [6] | [7] | [8] | [9] | [10] | [11] | [12] | [13] | [14] | [16] | [17]

COC(C)(C)C
inactive: [1] | [2] | [3] | [4] | [5] | [6] | [7] | [8] | [9] | [10] | [11] | [12] | [19] | [13] | [14] | [16] | [17]

[As]#[In]
inactive: [1] | [2] | [3] | [4] | [5] | [6] | [8] | [9] | [10] | [11] | [12] | [19] | [13] | [14] | [16] | [18] | [20]

CCC(C)n1c(=O)[nH]c(C)c(Br)c1=O (stereo unspecified)
inactive: [1] | [2] | [3] | [4] | [5] | [7] | [8] | [9] | [10] | [11] | [12] | [19] | [13] | [14] | [15] | [16] | [17]

CC(N)=S
inactive: [1] | [2] | [3] | [4] | [5] | [6] | [7] | [8] | [9] | [10] | [11] | [12] | [13] | [14] | [16]

CC1CCC(=O)O1 (stereo unspecified)
inactive: [1] | [2] | [3] | [4] | [5] | [6] | [7] | [8] | [9] | [10] | [11] | [12] | [19] | [14] | [15] | [16] | [18] | [20]

N#CCNCC#N
inactive: [1] | [2] | [3] | [4] | [5] | [6] | [8] | [9] | [10] | [11] | [19] | [13] | [14] | [15] | [16]

CC(Cl)(Cl)[N+](=O)[O-]
inactive: [1] | [2] | [3] | [4] | [5] | [6] | [7] | [8] | [9] | [10] | [11] | [12] | [19] | [13] | [14] | [15] | [16] | [17] | [18] | [20]

CN1C[C@@H](NS(=O)(=O)N(C)C)C[C@@H]2c3cccc4c3c(cn4C)C[C@H]21
inactive: [1] | [2] | [3] | [4] | [5] | [6] | [7] | [8] | [9] | [10] | [11] | [12] | [19] | [13] | [14] | [15] | [16] | [17] | [18] | [20]

CCCSC(=O)Cl
inactive: [1] | [2] | [3] | [4] | [5] | [6] | [8] | [9] | [10] | [11] | [19] | [14] | [15] | [16] | [17] | [18] | [20]

ClCC(Cl)(Cl)Cl
inactive: [1] | [2] | [3] | [4] | [5] | [6] | [7] | [8] | [9] | [10] | [11] | [12] | [19] | [13] | [14] | [15] | [16] | [17] | [18] | [20]

CC(C)COP(=O)(OCC(C)C)OCC(C)C
inactive: [1] | [2] | [3] | [4] | [5] | [7] | [8] | [9] | [10] | [11] | [12] | [19] | [13] | [14] | [16] | [17] | [18] | [20]

c1cc2c(c(N3CCNCC3)c1)OCCO2
inactive: [1] | [2] | [3] | [4] | [5] | [7] | [8] | [9] | [10] | [11] | [12] | [19] | [13] | [14] | [15] | [16] | [17] | [18] | [20]
